The results in this text go back to PubChem BioAssay (NCATS).

The nature of experiment [1]: Cell Viability - MRC5 (AID 434; calls by dose curve;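 note: potency is the fitted concentration of half-maximal effect; potency reflects cytotoxicity seen as loss of intracellular ATP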). To be noted: MRC5 lung fibroblast viability, qHTS. The method in brief: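 MRC5 normal human lung fibroblasts (1500/well) were treated with compounds for 40 hr at 37 °C in complete medium, and viable cells were measured as intracellular ATP by CellTiter-Glo luminescence. AC50 came from Hill fits, normalized to DMSO and 100 uM tamoxifen.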
On the technique in general: Quantitative high-throughput screening tests each substance at several concentrations.

The nature of experiment [2]: Cell Viability - SK-N-SH (AID 435; calls by dose curve;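 note: potency is the fitted concentration of half-maximal effect; compound exposure lasted 40 h at 37 °C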). The settings on record: SK-N-SH neuroblastoma cell viability qHTS. The method in brief:
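SK-N-SH human neuroblastoma cells (1500/well) were exposed to compounds in complete medium for 40 h at 37 °C, and intracellular ATP was then measured by CellTiter-Glo luminescence. AC50 was taken from Hill fits, normalized to DMSO and 100 uM tamoxifen.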

Experiment [3] in a line: Cellular Toxicity (caspase-3) Jurkat (AID 655).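 Note: cells exposed to compound for 16 h at 37 °C before reading.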 The settings on record: Jurkat caspase-3 activation, luminescence; caspase-3 activation: at 92.2 µM (top of the series), DMSO = 0%, tamoxifen = 100%. The method in brief: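 Jurkat cells (5000/well) in complete medium were treated with compounds for 16 hr at 37 °C, then Caspase-Glo 3/7 luminescence was read after 20 min at room temperature. Data normalized to DMSO (basal) and 100 uM tamoxifen (100%); AC50 from Hill fit.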

Experiment [4] is described as follows: Cellular Toxicity (caspase-3) HUV-EC-C (AID 656). To be noted: HUV-EC-C cells, caspase-3 activation (apoptosis), vehicle = 0, 100 µM tamoxifen = 100%; series mostly up to 92.2 µM. The method in brief: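 HUV-EC-C endothelial cells, 1000/well, were pre-incubated 5 hr at 37°C, then exposed to compounds for 16 hr at 37°C. Caspase-Glo 3/7 luminescence was read after 20 min at room temperature. AC50 came from Hill fits, normalized to DMSO and 100 uM tamoxifen.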

Experiment [5] is described as follows: Cellular Toxicity (caspase-3) H-4-II-E (AID 663).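 Note: cells exposed to compound for 16 hr before readout.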 The settings on record: H-4-II-E rat hepatoma; Potency: caspase-3 activation; series mostly up to 92.2 µM. The method in brief:
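Luminescence from caspase-cleaved aminoluciferin substrate, read 20 min after reagent addition, reports caspase 3/7 activation in rat H-4-II-E cells after 16 hr compound exposure. Normalized to DMSO (basal) and 100 uM tamoxifen (100%); AC50 from Hill fits.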

For experiment [6], the target named is Cytochrome P450 3A4 (Homo sapiens) (UniProt P08684). The experiment in a line: qHTS Assay for Inhibitors and Substrates of Cytochrome P450 3A4 (AID 884). Note: % is set by controls: 0 for no effect and ±100 for the full control effect; nearly all actives have a fitted effect of over 50% in size. To be noted: recombinant CYP3A4, Luciferin-PPXE luminescence; series mostly up to 57.1 µM. The method in brief:
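20 nM human CYP3A4 with 25 uM Luciferin-PPXE (at KM) in 200 mM KPO4, preincubated 10 min with compound; NADPH regeneration started a 60 min RT reaction. Luciferin detected by luminescence, normalized to 57 uM ketoconazole as full inhibition.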

A short description of experiment [7]: MultiTox-Fluor Cytotoxicity Assay - LYMP1-001 - Live Cells (AID 947).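 Note: 0% = DMSO only and full inhibition = tetraoctylammonium bromide control.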 The settings on record: LYMP1-001 lymphoblastoid cells, live-cell protease fluorescence viability; series mostly up to 92.2 µM.
Experiment [8] is described as follows: Cell Viability - LYMP1-002 - Assay at 16 hr (AID 948).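 Note: 0% = DMSO alone and full effect = 92 µM tetraoctylammonium bromide.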 To be noted: LYMP1-002 lymphoblastoid cell viability; series mostly up to 92.2 µM. The method in brief: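 Human lymphoblastoid cells (LYMP1-002), 2500/well, were preincubated 5 hr at 37 C, then exposed to compounds for 16 hr at 37 C in complete medium. Cellular ATP was read by CellTiter-Glo luminescence after 30 min at room temperature; AC50 from Hill fits.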

The nature of experiment [9]: Cell Viability - LYMP2-004 (AID 966).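 Note: plate controls were DMSO only for no effect and tetraoctylammonium bromide control for full effect; nearly all actives have a fitted effect of over 65% in size.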 The settings on record: LYMP2-004 lymphoblastoid cell viability, qHTS; series mostly up to 92.2 µM. The method in brief:
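Cells seeded 2500/well, rested 5 hr at 37 C, dosed across a concentration series, incubated 24 hr at 37 C, then CellTiter-Glo added for 30 min at room temperature and luminescence read. Hill fitting gave AC50.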

Experiment [10] is described as follows: Cell Viability - LYMP2-015 (AID 971).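 Note: 0% = DMSO only and full effect = 92 µM tetraoctylammonium bromide; nearly all actives have a fitted effect of over 55% in size.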 To be noted: LYMP2-015 lymphoblastoid cell viability; series mostly up to 92.2 µM. The method in brief:
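Luminescent ATP read-out (CellTiter-Glo) served as the viability measure after lymphoblastoid cells were exposed to compounds for 24 hours at 37 C. Concentration-response data were fitted with the Hill equation to give AC50.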

The nature of experiment [11]: Cell Viability - LYMP2-019 (AID 973).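 Note: 0% = DMSO alone and full effect = 92 µM tetraoctylammonium bromide; nearly all actives have a fitted effect of over 55% in size.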 The settings on record: LYMP2-019 lymphoblastoid cell line viability; series mostly up to 92.2 µM. The method in brief: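 Luminescent ATP read-out (CellTiter-Glo, 30 min room temperature) served as the viability measure after 24 hr treatment of lymphoblastoid cells at 37 C. Concentration-response data were fitted to the Hill equation for AC50.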

Experiment [12] can be described thus: Cell Viability - LYMP2-007 (AID 979).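 Note: cells exposed to compound for 24 h before reading; 0% = DMSO only and the negative end = 92 µM tetraoctylammonium bromide; nearly all actives have a fitted effect of over 60% in size.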 To be noted: LYMP2-007 lymphoblastoid cell viability; series mostly up to 92.2 µM. The method in brief:
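Luminescent ATP signal (CellTiter-Glo) serves as the viability read-out after 24 hr compound treatment of lymphoblastoid cells in complete medium at 37 C. Concentration-response data were fitted to the Hill equation to give AC50 values.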

Experiment [13] can be described thus: Cell Viability - LYMP2-008 (AID 980). Note: % is set by controls: 0 for no effect and ±100 for the full control effect; nearly all actives have a fitted effect of over 60% in size. The settings on record: LYMP2-008 lymphoblastoid cell viability, qHTS; series mostly up to 92.2 µM. The method in brief:
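qHTS, human lymphoblastoid line, 2500 cells/well; 5 hr preincubation, 24 hr compound, 37 C. CellTiter-Glo ATP luminescence. AC50 via Hill equation. Tetraoctylammonium bromide positive control.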

A short description of experiment [14]: Cell Viability - LYMP2-014 (AID 983).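 Note: plate controls were DMSO only for no effect and 92 µM tetraoctylammonium bromide for full effect; nearly all actives have a fitted effect of over 50% in size.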 The settings on record: LYMP2-014 lymphoblastoid cells, viability qHTS; series mostly up to 92.2 µM. The method in brief:
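Luminescent ATP signal (CellTiter-Glo, 30 min at room temperature) serves as the viability read-out after 24 hr compound exposure at 37 C. Cells were seeded at 2500 per well and settled 5 hr beforehand.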

Experiment [15] can be described thus: Cell Viability - LYMP2-018 (AID 985).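 Note: plate controls were DMSO only for no effect and tetraoctylammonium bromide at 92 µM for full effect; nearly all actives have a fitted effect of over 50% in size.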 To be noted: LYMP2-018 lymphoblastoid cells, viability (qHTS); series mostly up to 92.2 µM. The method in brief: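 Luminescent ATP signal (CellTiter-Glo, read after 30 min at room temperature) reports viable cells after 24 hr compound treatment at 37 C. Concentration-response data were fitted to the standard Hill equation for AC50.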

Experiment [16] can be described thus: Cell Viability - LYMP2-020 (AID 986).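 Note: plate controls were DMSO only for no effect and tetraoctylammonium bromide at 92 µM for full effect; nearly all actives have a fitted effect of over 55% in size.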 The settings on record: series mostly up to 92.2 µM. The method in brief: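 Luminescent ATP signal (CellTiter-Glo, 30 min at room temperature) is the read-out after 24 h compound treatment of lymphoblastoid cells at 37 C. AC50 values come from Hill-equation fits across concentrations.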
A short description of experiment [17]: Cell Viability - LYMP2-022 (AID 987).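 Note: 0% = DMSO alone and full effect = tetraoctylammonium bromide at 92 µM; nearly all actives have a fitted effect of over 55% in size.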 To be noted: LYMP2-022 lymphoblastoid cell viability; series mostly up to 92.2 µM. The method in brief: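 qHTS: human lymphoblastoid cells 2500/well; 5 hr 37 C; cpd added; 24 hr 37 C; CellTiter-Glo, 30 min RT; luminescence. AC50 via Hill fit; tetraoctylammonium bromide positive ctrl.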
Experiment [18] in a line: Cell Viability - LYMP2-026 (AID 989). Note: % is set by controls: 0 for no effect and ±100 for the full control effect; nearly all actives have a fitted effect of over 50% in size. The settings on record: LYMP2-026 lymphoblastoid cell viability, qHTS; series mostly up to 92.2 µM. The method in brief:
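Luminescent ATP signal (CellTiter-Glo, 30 min room temperature) measures viable lymphoblastoid cells after 24 hr compound treatment at 37 C. Decreased ATP reflects acute toxicity; AC50 values come from Hill-equation modeling.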

The nature of experiment [19]: qHTS assay for small molecule antagonists of retinoid X receptor alpha signaling (AID 588546).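 Note: cells stimulated with 9-cis-retinoic acid as agonist; % is set by controls: 0 for no effect and ±100 for the full control effect.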 The settings on record: HEK293T RXRa-UAS-bla, beta-lactamase ratio, antagonist mode; measured here: W530 green channel, cytotoxicity proxy. The method in brief:
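Beta-lactamase reporter inhibition, read as CCF4 fluorescence ratio (ex 405, em 460/530 nm) after 2 h at RT. HEK293T UAS-bla cells, 2500/well, were stimulated with 9-cis-RA at 500 or 100 nM final alongside test compound for 18 h at 37 C.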

The target in experiment [20] is Voltage-gated inwardly rectifying potassium channel KCNH2 (Homo sapiens) (UniProt Q12809). Briefly: qHTS Assay for Small Molecule Inhibitors of the Human hERG Channel Activity (AID 588834). To be noted: U2OS BacMam hERG, FluxOR thallium flux fluorescence; series mostly up to 92.2 µM. The method in brief:
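U2OS cells transduced with hERG via BacMam (MOI ~100), plated 2000/well, loaded with FluxOR thallium dye, compound ~10 min, then stimulation buffer; fluorescence decrease read kinetically; AC50 from Hill fits.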

Values joined by “and” are separate entries in the source; they are usually repeats but may differ in a detail not shown here. Identical values can stand only once. Inconclusive results are not listed. Active and inactive are the calls of the source. Unless noted, calls come from the whole dose curve; as a rule, active = well fitted curve in the direction sought with a large enough effect; inconclusive = small, poorly fitted or top-dose-only effect, or another doubt; inactive = no such curve, though single readings can be large; an effect the other way counts as inactive or inconclusive.

Chain of Cytochrome P450 3A4 (Homo sapiens) (P08684 whole entry, looked up): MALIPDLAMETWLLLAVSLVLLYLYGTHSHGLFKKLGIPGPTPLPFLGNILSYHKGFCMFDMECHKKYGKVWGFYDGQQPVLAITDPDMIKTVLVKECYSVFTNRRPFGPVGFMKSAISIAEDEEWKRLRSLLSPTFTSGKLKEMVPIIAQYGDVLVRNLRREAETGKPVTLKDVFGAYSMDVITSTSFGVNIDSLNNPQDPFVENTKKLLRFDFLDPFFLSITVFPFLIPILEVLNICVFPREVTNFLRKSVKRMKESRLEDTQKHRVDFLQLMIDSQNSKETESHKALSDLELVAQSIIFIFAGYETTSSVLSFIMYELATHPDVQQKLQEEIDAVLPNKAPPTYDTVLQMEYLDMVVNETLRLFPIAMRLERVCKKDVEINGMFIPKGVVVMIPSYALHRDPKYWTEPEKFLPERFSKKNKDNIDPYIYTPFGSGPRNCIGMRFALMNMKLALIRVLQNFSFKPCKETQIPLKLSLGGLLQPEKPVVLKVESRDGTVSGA
Chain of Voltage-gated inwardly rectifying potassium channel KCNH2 (Homo sapiens) (Q12809 whole entry, looked up): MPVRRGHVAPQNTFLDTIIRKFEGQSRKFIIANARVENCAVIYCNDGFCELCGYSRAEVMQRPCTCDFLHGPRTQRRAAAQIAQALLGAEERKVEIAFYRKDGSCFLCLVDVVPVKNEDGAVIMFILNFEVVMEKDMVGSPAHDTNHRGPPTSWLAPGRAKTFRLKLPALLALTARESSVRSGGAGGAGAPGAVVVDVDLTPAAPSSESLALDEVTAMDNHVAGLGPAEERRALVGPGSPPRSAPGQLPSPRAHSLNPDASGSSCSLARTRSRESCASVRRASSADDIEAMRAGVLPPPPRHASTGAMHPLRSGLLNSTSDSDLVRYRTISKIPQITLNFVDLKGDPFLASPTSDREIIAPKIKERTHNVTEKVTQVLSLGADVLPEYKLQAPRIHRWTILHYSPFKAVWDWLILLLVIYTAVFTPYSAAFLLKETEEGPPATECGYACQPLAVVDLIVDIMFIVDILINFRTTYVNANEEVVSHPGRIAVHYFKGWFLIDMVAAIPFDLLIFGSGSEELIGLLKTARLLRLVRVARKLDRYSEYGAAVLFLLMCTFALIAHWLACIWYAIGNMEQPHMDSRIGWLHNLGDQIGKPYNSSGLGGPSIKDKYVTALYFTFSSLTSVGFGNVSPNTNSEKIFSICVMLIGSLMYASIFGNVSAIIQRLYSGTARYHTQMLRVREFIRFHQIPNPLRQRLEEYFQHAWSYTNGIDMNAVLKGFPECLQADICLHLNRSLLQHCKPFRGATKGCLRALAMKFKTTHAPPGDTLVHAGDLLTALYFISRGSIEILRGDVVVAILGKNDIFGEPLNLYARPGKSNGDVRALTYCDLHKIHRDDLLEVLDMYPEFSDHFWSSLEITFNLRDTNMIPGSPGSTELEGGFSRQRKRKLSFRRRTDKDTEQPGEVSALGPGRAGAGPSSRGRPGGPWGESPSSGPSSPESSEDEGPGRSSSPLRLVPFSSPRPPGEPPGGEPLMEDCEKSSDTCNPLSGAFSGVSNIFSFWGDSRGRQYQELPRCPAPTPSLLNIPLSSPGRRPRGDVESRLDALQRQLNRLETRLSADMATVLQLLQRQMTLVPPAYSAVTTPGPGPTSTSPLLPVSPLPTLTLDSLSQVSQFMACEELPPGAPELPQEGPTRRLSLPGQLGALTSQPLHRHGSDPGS

With `O=C(O)CBr`, the Potency in [1] and in experiment [2] was > 92 µM (inactive) in each case. Further, the caspase-3 activation in experiment [3] was 2.79% (inactive). Moreover, the result in experiment [4], in experiment [7] and in [8] was inactive. Also, the Potency entry in [5], in experiment [6], in [9], in [10], in experiment [11] and in experiment [12] was “inactive” throughout. Besides, the Potency result in [13], in experiment [14], in experiment [15], in [16], in [17] and in [18] was “inactive” each time. The Potency entry in experiment [20] is “inactive”. Also, the max response in experiment [19] was -7.96%.

As to `CCCCC#N`, the Potency in experiment [1] and in experiment [2] was > 92 µM (inactive) throughout. Further, the caspase-3 activation in experiment [3] is 0.125% (inactive). Besides, the compound was called inactive in experiment [4], in experiment [7] and in experiment [8]. In addition, the Potency entry in experiment [5], in [6], in experiment [9], in [10], in experiment [11] and in experiment [12] was “inactive” each time. Besides, the Potency entry in [13], in [14], in [15], in experiment [16], in experiment [17] and in experiment [18] was “inactive” in each case. The Potency result in [20] is “inactive”. Moreover, the max response in experiment [19] was -4.26%.

In the case of `COC(=O)Nc1nc2ccccc2[nH]1`, in experiment [2], the Potency is > 92 µM (inactive). In addition, in experiment [3], the caspase-3 activation is 10.9% (inactive). For the same compound, the Potency entry in [5], in experiment [11], in experiment [12], in experiment [14], in experiment [15] and in experiment [16] was “inactive” each time. Further, the Potency entry in experiment [17], in experiment [18] and in experiment [20] was “inactive” throughout. The compound was called inactive in experiment [7] and in [8]. For the same compound, in [19], the max response turned out to be 1.76%.

Consider `O=C(O)C(Cl)Br` (configuration not stated), for which the Potency in experiment [1] and in experiment [2] was > 92 µM (inactive) throughout. Moreover, in [3], the caspase-3 activation is -0.427% (inactive). Also, the compound was called inactive in [4], in experiment [7] and in [8]. Moreover, the Potency entry in [5], in experiment [6], in experiment [9], in experiment [10], in experiment [11] and in experiment [12] was “inactive” throughout. Besides, the Potency entry in [13], in [14], in [15], in [16], in experiment [17] and in experiment [18] was “inactive” each time. For the same compound, the Potency entry in experiment [20] is “inactive”. Moreover, the max response in experiment [19] was -6.53%.

With `O=Cc1ccc(Cl)cc1Cl`, the Potency in experiment [1] and in experiment [2] was > 92 µM (inactive) throughout. Moreover, the caspase-3 activation in experiment [3] is 8.63% (inactive). The Potency entry in experiment [5], in [6], in experiment [9], in experiment [10], in experiment [11] and in [12] was “inactive” each time. In addition, the Potency result in experiment [13], in [14], in [15], in experiment [16], in [17] and in experiment [18] was “inactive” throughout. Besides, the Potency result in [20] is “inactive”. The compound was classed as inactive in [7] and in experiment [8]. Besides, in [19], the max response is -13.3%.

In the case of `Clc1ccc(Cl)c(Cl)c1`, the Potency in [1] and in experiment [2] was > 92 µM (inactive) in each case. Moreover, the caspase-3 activation in [3] was -0.724% (inactive). Further, the outcome in [4], in experiment [7] and in experiment [8] was inactive. Also, the Potency result in [6], in [9], in [10], in [11], in experiment [12] and in experiment [13] was “inactive” throughout. In addition, the Potency result in [14], in [15], in experiment [16], in experiment [17], in experiment [18] and in experiment [20] was “inactive” each time. The max response in experiment [19] was 10.3% and -7.29%.

Regarding `CC[N+](=O)[O-]`, the Potency in experiment [1] and in experiment [2] was > 92 µM (inactive) throughout. For the same compound, the caspase-3 activation in experiment [3] was 1.63% (inactive). The call in experiment [4], in experiment [7] and in experiment [8] was inactive. The Potency entry in experiment [5], in experiment [6], in [9], in experiment [10], in [11] and in [12] was “inactive” throughout. Further, the Potency result in experiment [13], in experiment [14], in experiment [15], in experiment [16], in experiment [17] and in experiment [18] was “inactive” in each case. The Potency result in experiment [20] was “inactive”. Further, the max response in experiment [19] was -3.61%.
